Experimental data published in the supplement of paper PMC6609913.
Structures can show the parent of a compound that is named as a salt. ± gives the standard deviation of the averaged measurements. The full ranking holds about 1,300 compounds; the median of “normalised cell viability” is about 1, and the lowest 2% start at about 0.14. For the sample, the lowest values were picked, then their nearest neighbours and some compounds at random.

System: V-C8 (BRCA2-deficient hamster cells)
Assay: normalised cell viability (fraction of plate median); higher = more viable cells (less toxic)
Conditions: 5 µM
Procedure, shortened: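 Hamster V-C8 cells lacking BRCA2 and V-C8 cells with BRCA2 restored were seeded in 96-well plates. Library drugs (10 mM DMSO stocks) were added 24 h later at 5 μM in 100 μl medium, next to DMSO control wells, for 3 days (screen 1) or 6 days (screen 2). Cell viability was read by resazurin assay, median-plate normalised (modified robust per cent of sample), and triplicate wells were averaged.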

| Structure (SMILES) | normalised cell viability (treatment time: 3 days) | normalised cell viability (treatment time: 6 days) |
| --- | --- | --- |
| c1ccc(CC2=NCCN2)cc1 [Tolazoline hydrochloride] | 1 ± 0.025 | 0.98 ± 0.038 |
| CN[C@@H]1[C@@H](O)[C@@H](O[C@@H]2[C@@H](O)[C@H](O[C@H]3OC(CN)=CC[C@H]3N)[C@@H](N)C[C@H]2N)OC[C@]1(C)O [Sisomicin sulfate] | 0.157 ± 0.0072 | 0.145 ± 0.0056 |
| CC(C)NCC(O)COc1ccc(CCOCC2CC2)cc1 (stereo unspecified) [Betaxolol hydrochloride] | 0.1577 ± 0.00096 | 0.136 ± 0.014 |
| COC(=O)C1=C(C)NC(C)=C(C(=O)OCC(C)C)C1c1ccccc1[N+](=O)[O-] (stereo unspecified) [Nisoldipine] | 0.889 ± 0.059 | 0.894 ± 0.019 |
| C=CCOC(Cn1ccnc1)c1ccc(Cl)cc1Cl (stereo unspecified) [Enilconazole] | 0.93 ± 0.04 | 0.943 ± 0.015 |
| Nc1ccn([C@@H]2CS[C@H](CO)O2)c(=O)n1 [Lamivudine] | 0.147 ± 0.0082 | 0.139 ± 0.012 |
| Clc1ccc(C(Cn2ccnc2)OCc2csc3c(Cl)cccc23)c(Cl)c1 (stereo unspecified) [Sertaconazole nitrate] | 0.737 ± 0.18 | 0.821 ± 0.12 |
| O=C1[C@H](CC[C@H](O)c2ccc(F)cc2)[C@@H](c2ccc(O)cc2)N1c1ccc(F)cc1 [Ezetimibe] | 1.02 ± 0.093 | 1.03 ± 0.022 |
| CCC(C)(CN(C)C)OC(=O)c1ccccc1 (stereo unspecified) [Amyleine hydrochloride] | 1.074 ± 0.0072 | 1.02 ± 0.036 |
| Nc1nc(=S)c2ncn([C@@H]3O[C@H](CO)[C@@H](O)[C@H]3O)c2[nH]1 [Thioguanosine] | 0.307 ± 0.013 | 0.28 ± 0.017 |
| Cc1cnc(C(=O)NCCc2ccc(S(=O)(=O)NC(=O)NC3CCCCC3)cc2)cn1 [Glipizide] | 1.093 ± 0.0089 | 1.13 ± 0.034 |
| CC(C)NC[C@@H](O)COc1cccc2ccccc12 [(R)-Propranolol hydrochloride] | 0.914 ± 0.085 | 1.06 ± 0.085 |
| Cc1cccc(N(C)C(=S)Oc2ccc3ccccc3c2)c1 [Tolnaftate] | 1 ± 0.041 | 0.983 ± 0.02 |
| O=C(O)CCNC(=O)c1ccc(/N=N/c2ccc(O)c(C(=O)O)c2)cc1 [Balsalazide Sodium] | 0.973 ± 0.027 | 0.953 ± 0.13 |
| CN1CCN(C2=Nc3ccccc3Oc3ccc(Cl)cc32)CC1 [Loxapine succinate] | 1.17 ± 0.063 | 1.15 ± 0.03 |
| Nc1ccn([C@H]2CC[C@@H](CO)O2)c(=O)n1 [Zalcitabine] | 1.02 ± 0.059 | 1.04 ± 0.044 |
| CCC(Cc1c(I)cc(I)c(N)c1I)C(=O)O (stereo unspecified) [Iopanoic acid] | 0.999 ± 0.036 | 1.07 ± 0.033 |

| Structure (SMILES) | normalised cell viability (treatment time: 3 days) | normalised cell viability (treatment time: 6 days) |
| --- | --- | --- |
| Nc1ccn([C@@H]2O[C@H](CO)[C@@H](O)[C@@H]2O)c(=O)n1 [Cytarabine] | 0.206 ± 0.0091 | 0.196 ± 0.022 |
| O=C1CN(/N=C/c2ccc([N+](=O)[O-])o2)C(=O)N1 [Nitrofurantoin] | 0.937 ± 0.025 | 1.15 ± 0.29 |
| CC(C)/N=c1\cc2n(-c3ccc(Cl)cc3)c3ccccc3nc-2cc1Nc1ccc(Cl)cc1 [Clofazimine] | 0.148 ± 0.0016 | 0.133 ± 0.017 |
| CC(C)(O)c1ccccc1CC[C@@H](SCC1(CC(=O)O)CC1)c1cccc(/C=C/c2ccc3ccc(Cl)cc3n2)c1 [Montelukast] | 1.09 ± 0.11 | 1.1 ± 0.052 |
| CC(C)NCC(O)COc1ccc(COCCOC(C)C)cc1 (stereo unspecified) [Bisoprolol fumarate] | 1.04 ± 0.044 | 1.16 ± 0.049 |
| CC(NCCC(c1ccccc1)c1ccccc1)c1ccccc1 (stereo unspecified) [Fendiline hydrochloride] | 0.197 ± 0.018 | 0.496 ± 0.16 |
| Clc1ccc(CO/N=C(\Cn2ccnc2)c2ccc(Cl)cc2Cl)c(Cl)c1 [Oxiconazole Nitrate] | 0.807 ± 0.043 | 0.898 ± 0.043 |
| Cc1cc(C2CCCCC2)n(O)c(=O)c1 [Ciclopirox ethanolamine] | 0.207 ± 0.012 | 0.23 ± 0.015 |
| COc1cc2nc(N(C)CCCNC(=O)C3CCCO3)nc(N)c2cc1OC (stereo unspecified) [Alfuzosin hydrochloride] | 0.987 ± 0.056 | 1.08 ± 0.08 |
| CN(C)CCn1nnnc1SCC1=C(C(=O)O)N2C(=O)[C@@H](NC(=O)Cc3csc(N)n3)[C@H]2SC1 [Cefotiam hydrochloride] | 0.996 ± 0.028 | 1.12 ± 0.093 |
| CCc1cccc(CC)c1NC(=O)CN(CC(=O)O)CC(=O)O [Etifenin] | 1.07 ± 0.047 | 1.04 ± 0.043 |
| Cc1cc(NS(=O)(=O)c2ccc(N)cc2)no1 [Sulfamethoxazole] | 1.02 ± 0.028 | 0.959 ± 0.076 |
| C#CCN[C@@H]1CCc2ccccc21 [Rasagiline] | 1.08 ± 0.055 | 1.06 ± 0.038 |
| Cc1c(N)c(=O)n(-c2ccccc2)n1C [Ampyrone] | 1.01 ± 0.12 | 1.06 ± 0.055 |
| COC(=O)CCc1ccc(OCC(O)CNC(C)C)cc1 (stereo unspecified) [Esmolol hydrochloride] | 1.04 ± 0.077 | 0.939 ± 0.08 |
| CN1CCN(C(c2ccccc2)c2ccc(Cl)cc2)CC1 (stereo unspecified) [Chlorcyclizine hydrochloride] | 0.947 ± 0.019 | 0.979 ± 0.073 |
